Results taken from PubChem BioAssay (Tox21).
“And” between values parts separate entries of the source, which are not always exact repeats. Equal entries are not always repeated. Inconclusive results are not listed. A call without a number means that no potency is given here. Some compounds were tested as several samples or in several runs, with calls that do not always agree. The source made the active and inactive calls. Unless noted, the call rests on the fitted dose curve; in most records, active means well fitted curve in the direction sought with a large enough effect in the repeat runs; inconclusive means weak or mixed curves; inactive means no such curve, though single readings can be large; an effect the other way counts as inactive or inconclusive.

How the values were obtained:
[1] = qHTS assay to identify small molecule agonists of the estrogen receptor alpha (ER-alpha) signaling pathway in the presence of an antagonist - cell viability counter screen (AID 1259386);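 further: cells exposed to compounds for 22 h at 37 °C before the viability read; nearly all actives have a fitted effect of over 30% in size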; further: potency means the concentration at half of the fitted maximal effect
Procedure, shortened: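 Using estrogen-depleted VM7Luc4E2 cells, the 15-concentration compound series was applied together with 10.0nM ICI-182,780 and incubated 22hr at 37C/5% CO2. Cell viability was then scored by CellTiter-Fluor.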

[2] = qHTS assay to identify small molecule agonists of the progesterone receptor (PR) signaling pathway - cell viability counter screen (AID 1346799; calls by dose curve; further: nearly all actives have a fitted effect of over 45% in size; further: potency means the concentration at half of the fitted maximal effect)
Procedure, shortened: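 Using the same plates as the PR reporter screen, HEK293T PR-UAS-bla cells received compounds for 16 hr at 37C and were then lysed with CellTiter-Glo; luminescence was read 30 min later at room temperature.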

[3] = qHTS assay to identify small molecule agonists of the TGF-beta/Smad signaling pathway - cell viability counter screen (AID 1346829); further: nearly all actives have a fitted effect of over 45% in size; further: potency means the concentration at half of the fitted maximal effect
Procedure, shortened: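 After overnight seating at 37 C and 5% CO2, reporter cells got compounds for 5 hr and FRET substrate for 2 hr; cell viability then came from CellTiter-Glo luminescence.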

[4] = qHTS assay to identify small molecule agonists of the TGF-beta/Smad signaling pathway (AID 1346859; active means well fitted activation curve with a large enough effect in the signal ratio in the repeat runs, not every such curve was filed as active; the % refers to the signal ratio; further: series mostly up to about 77 µM)
Procedure, shortened: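 Beta-lactamase reporter activity downstream of Smad binding elements was measured in stably transfected HEK 293T cells; compounds were incubated for 5 hr, substrate for 2 hr at room temperature.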

[5] = target: Thyrotropin-releasing hormone receptor (Homo sapiens) (UniProt P34981); experiment: qHTS assay to identify small molecule antagonists of the thyrotropin-releasing hormone receptor (TRHR) signaling pathway (AID 1346877; active means well fitted inhibition curve with a large enough effect in the repeat runs, not every such curve was filed as active; further: potency means the concentration at half of the fitted maximal effect)
Thyrotropin-releasing hormone receptor (Homo sapiens), sequence (P34981 whole entry, looked up): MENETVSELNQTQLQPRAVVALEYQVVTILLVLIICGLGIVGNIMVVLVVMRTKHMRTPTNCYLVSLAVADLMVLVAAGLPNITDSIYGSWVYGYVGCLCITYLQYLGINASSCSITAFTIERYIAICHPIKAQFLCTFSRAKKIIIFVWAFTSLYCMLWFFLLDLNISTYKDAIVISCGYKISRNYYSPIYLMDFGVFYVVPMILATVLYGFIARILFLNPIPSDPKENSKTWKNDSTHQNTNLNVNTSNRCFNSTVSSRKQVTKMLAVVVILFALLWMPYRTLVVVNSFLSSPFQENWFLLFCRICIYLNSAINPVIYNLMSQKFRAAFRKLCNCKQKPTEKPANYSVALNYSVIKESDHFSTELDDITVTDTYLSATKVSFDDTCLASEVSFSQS
Procedure, shortened: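 Calcium signal in dye-loaded TRHR/HEK293 cells; compounds added 5 min before TRH (1 nM final); fluorescence monitored 3 min at 1 s steps.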

[6] = target: Thyrotropin-releasing hormone receptor (Homo sapiens) (UniProt P34981); experiment: qHTS assay to identify small molecule agonists of the thyrotropin-releasing hormone receptor (TRHR) signaling pathway (AID 1346891; calls by dose curve; further: potency means the concentration at half of the fitted maximal effect;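 on activation: HEK293 cells expressing TRHR with calcium dye readout; series mostly up to about 58 µM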)
Procedure, shortened: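 Overnight-plated (18 h, 37 °C, 5% CO2) TRHR-Hek293 cells; 2 h calcium dye at 37 °C; compound in DMSO; 3-min kinetic fluorescence read.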

[7] = Human pregnane X receptor (PXR) small molecule agonists, qHTS cell viability counter screen (AID 1346977); further: nearly all actives have a fitted effect of over 50% in size; further: potency means the concentration at half of the fitted maximal effect
Procedure, shortened: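 After a 5hr pre-incubation, PXR-Luc HepG2 cells received compounds plus positive control in DMSO and were kept 24hr at 37C. Cell viability was quantified by fluorescence from CellTiter-Fluor added for the final hour.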

[8] = Caspase-3/7 induction in HepG2 cells by small molecules, qHTS assay (AID 1346978); further: nearly all actives have a fitted effect of over 15% in size; further: potency means the concentration at half of the fitted maximal effect
Procedure, shortened: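 Wild-type HepG2 cells, 2,000/well, settled 5 hr at 37 C and 5% CO2, then compound-treated for 17 hr; caspase-3/7 activity read by luminescent Caspase-Glo 3/7 after 30 min at room temperature.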

[9] = Caspase-3/7 induction in CHO-K1 cells by small molecules, qHTS cell viability counter screen (AID 1346979); further: nearly all actives have a fitted effect of over 35% in size; further: potency means the concentration at half of the fitted maximal effect
Procedure, shortened: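 Multiplexed with Caspase-Glo 3/7 in CHO-K1 cells, this counter screen added CellTiter-Fluor after 16hr of compound exposure and recorded fluorescence 1hr later.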

[10] = Caspase-3/7 induction in CHO-K1 cells by small molecules, qHTS assay (AID 1346980); further: nearly all actives have a fitted effect of over 15% in size; further: potency means the concentration at half of the fitted maximal effect
Procedure, shortened: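 Wild-type CHO-K1 cells exposed to compounds for 17hr at 37 C, 5% CO2. Caspase-3/7 activity then measured by Caspase-Glo 3/7 luminescence after 30min at room temperature.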

[11] = Caspase-3/7 induction in HepG2 cells by small molecules, qHTS cell viability counter screen (AID 1346981); further: nearly all actives have a fitted effect of over 30% in size; further: potency means the concentration at half of the fitted maximal effect
Procedure, shortened: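 After a 5-hr attachment period at 37 C and 5% CO2, wild-type HepG2 cells received compounds in DMSO. Sixteen hours later CellTiter-Fluor was dispensed and the fluorescent signal quantified after a further hour.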

[12] = target: Nuclear receptor subfamily 1 group I member 2 (Homo sapiens) (UniProt O75469); experiment: Human pregnane X receptor (PXR) small molecule agonists, qHTS assay (AID 1346982); further: nearly all actives have a fitted effect of over 35% in size; further: potency means the concentration at half of the fitted maximal effect
Nuclear receptor subfamily 1 group I member 2 (Homo sapiens), sequence (O75469 whole entry, looked up): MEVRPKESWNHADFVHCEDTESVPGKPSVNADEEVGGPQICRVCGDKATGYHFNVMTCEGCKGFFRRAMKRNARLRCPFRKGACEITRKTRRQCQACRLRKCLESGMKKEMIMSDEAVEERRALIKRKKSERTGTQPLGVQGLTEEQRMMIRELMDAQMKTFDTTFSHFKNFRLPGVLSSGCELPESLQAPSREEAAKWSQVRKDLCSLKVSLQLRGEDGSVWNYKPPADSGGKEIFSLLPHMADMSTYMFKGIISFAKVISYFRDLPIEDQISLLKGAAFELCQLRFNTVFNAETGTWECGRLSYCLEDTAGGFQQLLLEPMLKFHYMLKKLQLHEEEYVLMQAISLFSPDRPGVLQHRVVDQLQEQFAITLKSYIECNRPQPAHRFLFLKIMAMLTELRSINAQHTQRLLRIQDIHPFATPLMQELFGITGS
Procedure, shortened: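 Tox21 qHTS; PXR-Luc HepG2; compounds pinned from DMSO; 24 hr, 37 C; ONE-Glo luciferase detection, 30 min room temperature.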

[13] = target: Progesterone receptor (Homo sapiens) (UniProt P06401); experiment: qHTS assay to identify small molecule agonists of the progesterone receptor (PR) signaling pathway (AID 1346784; calls by dose curve; further: nearly all actives have a fitted effect of over 30% in size; further: potency means the concentration at half of the fitted maximal effect)
Progesterone receptor (Homo sapiens), sequence (P06401 whole entry, looked up): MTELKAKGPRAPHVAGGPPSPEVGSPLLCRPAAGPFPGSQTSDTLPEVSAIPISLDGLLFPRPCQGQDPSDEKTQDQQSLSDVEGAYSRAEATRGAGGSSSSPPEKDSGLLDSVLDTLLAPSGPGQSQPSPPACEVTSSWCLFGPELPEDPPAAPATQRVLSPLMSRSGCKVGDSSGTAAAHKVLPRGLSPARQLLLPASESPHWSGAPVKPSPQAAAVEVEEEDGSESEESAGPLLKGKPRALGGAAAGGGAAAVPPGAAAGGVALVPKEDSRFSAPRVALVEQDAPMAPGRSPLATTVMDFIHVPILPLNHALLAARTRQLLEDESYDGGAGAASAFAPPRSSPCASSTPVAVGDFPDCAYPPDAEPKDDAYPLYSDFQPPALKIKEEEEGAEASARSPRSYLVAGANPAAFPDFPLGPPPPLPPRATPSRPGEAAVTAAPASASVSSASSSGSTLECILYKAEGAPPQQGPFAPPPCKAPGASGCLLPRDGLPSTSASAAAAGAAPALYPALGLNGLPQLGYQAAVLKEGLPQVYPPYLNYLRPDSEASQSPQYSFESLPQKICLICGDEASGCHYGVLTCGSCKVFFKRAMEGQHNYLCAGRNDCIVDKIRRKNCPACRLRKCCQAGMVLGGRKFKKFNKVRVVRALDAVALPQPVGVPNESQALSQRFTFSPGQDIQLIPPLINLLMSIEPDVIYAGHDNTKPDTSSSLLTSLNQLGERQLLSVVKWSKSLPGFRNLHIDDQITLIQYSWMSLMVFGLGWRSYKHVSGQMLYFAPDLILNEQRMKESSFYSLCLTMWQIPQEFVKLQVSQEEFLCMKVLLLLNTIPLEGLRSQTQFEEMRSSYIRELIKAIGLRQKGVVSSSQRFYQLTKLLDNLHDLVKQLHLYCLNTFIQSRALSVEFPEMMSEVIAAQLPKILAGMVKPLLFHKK
Procedure, shortened: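 Seed PR-UAS-bla HEK 293T cells (2% charcoal-stripped FBS), incubate 6 hr at 37C; add compounds in DMSO, 16 hr at 37C; add LiveBLAzer B/G substrate, 2 hr RT; read fluorescence intensity.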

[14] = target: Progesterone receptor (Homo sapiens) (UniProt P06401); experiment: qHTS assay to identify small molecule antagonists of the progesterone receptor (PR) signaling pathway (AID 1346795; active means well fitted inhibition curve with a large enough effect in the signal ratio in the repeat runs, not every such curve was filed as active; the % refers to the signal ratio; further: potency means the concentration at half of the fitted maximal effect)
Procedure, shortened: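 Screening used a GripTite HEK293T line with PR-responsive UAS-beta-lactamase. Cells were challenged with compound in the presence of 1 nM R5020 final for 16 hr at 37C; B/G FRET substrate, 2 hr room temperature, fluorescence.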

[15] = qHTS assay to identify small molecule antagonists of the progesterone receptor (PR) signaling pathway - cell viability counter screen (AID 1346798); further: nearly all actives have a fitted effect of over 50% in size; further: potency means the concentration at half of the fitted maximal effect
Procedure, shortened: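 Measures cytotoxicity in parallel with the PR antagonist reporter read: HEK293T PR-UAS-bla cells get compound and R5020 for 16 hr, and remaining viable cells are quantified by CellTiter-Glo luminescence.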

[16] = qHTS assay to identify small molecule antagonists of the TGF-beta/Smad signaling pathway - cell viability counter screen (AID 1346824); further: nearly all actives have a fitted effect of over 50% in size; further: potency means the concentration at half of the fitted maximal effect
Procedure, shortened: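 SBE-bla HEK 293T cells, incubated overnight, then compound plus 0.25 ng/mL TGF-beta1 (stock added) for 5 hr at 37 C. Viability was read in the same wells by CellTiter-Glo luminescence after 30 min at room temperature.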

[17] = target: Nuclear receptor subfamily 1 group I member 2 (Homo sapiens) (UniProt O75469); experiment: CYP3A4 induction through human pregnane X receptor (PXR) by small molecules, qHTS assay (AID 1346984); further: nearly all actives have a fitted effect of over 40% in size
Procedure, shortened: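 Cells (DPX-2; HepG2 with PXR element plus CYP3A4-promoter luciferase) settled 5hr, then were treated 24hr at 37C. A 3hr, 3uM-final Luciferin-IPA step preceded luminescence measurement with One-Glo.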

[18] = target: Nuclear receptor subfamily 1 group I member 2 (Homo sapiens) (UniProt O75469); experiment: Human pregnane X receptor (PXR) activation by small molecules, qHTS assay (AID 1346985); further: nearly all actives have a fitted effect of over 40% in size; further: potency means the concentration at half of the fitted maximal effect
Procedure, shortened: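 DPX-2 cells (HepG2 co-transfected with a PXR response element and a CYP3A4-promoter luciferase construct) were seeded at 2,000 per well, rested 5 hr at 37C, then exposed to DMSO-dissolved compounds for 24 hr. Activation was read as luciferase luminescence.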

[19] = target: Acetylcholinesterase (Homo sapiens) (UniProt P22303); experiment: Acetylcholinesterase (AChE) small molecule antagonists: colormetric cell-based qHTS assay (AID 1347395; calls by dose curve; further: nearly all actives have a fitted effect of over 30% in size; further: potency means the concentration at half of the fitted maximal effect)
Acetylcholinesterase (Homo sapiens), sequence (P22303 whole entry, looked up): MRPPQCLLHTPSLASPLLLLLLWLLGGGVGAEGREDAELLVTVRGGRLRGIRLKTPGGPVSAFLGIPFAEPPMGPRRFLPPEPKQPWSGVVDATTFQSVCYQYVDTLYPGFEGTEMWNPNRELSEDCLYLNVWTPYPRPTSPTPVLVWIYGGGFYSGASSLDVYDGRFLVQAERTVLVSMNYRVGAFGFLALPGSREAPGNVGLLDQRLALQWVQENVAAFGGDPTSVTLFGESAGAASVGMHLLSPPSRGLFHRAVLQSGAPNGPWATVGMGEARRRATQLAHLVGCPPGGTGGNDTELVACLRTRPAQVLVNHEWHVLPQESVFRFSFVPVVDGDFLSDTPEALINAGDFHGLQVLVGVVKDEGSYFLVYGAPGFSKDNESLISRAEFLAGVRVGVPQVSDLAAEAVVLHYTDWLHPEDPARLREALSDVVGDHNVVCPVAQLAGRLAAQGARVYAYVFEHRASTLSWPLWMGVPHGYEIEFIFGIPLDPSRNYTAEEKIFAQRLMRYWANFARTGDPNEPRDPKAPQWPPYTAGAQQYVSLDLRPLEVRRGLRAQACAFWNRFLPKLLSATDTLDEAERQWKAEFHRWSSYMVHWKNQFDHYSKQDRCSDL
Procedure, shortened: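 In this cell-based qHTS, attached SH-SY5Y cells were treated with test chemicals for 30 min, after which acetylthiocholine hydrolysis was followed by DTNB colour development over 90 min at 37 C.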

[20] = target: Nuclear receptor subfamily 1 group I member 2 (Rattus norvegicus) (UniProt Q9R1A7); experiment: Rat pregnane X receptor (rPXR) activation by small molecules, qHTS assay (AID 1346983); settings: rPXR luciferase reporter cells, One-Glo luminescence, 24 h; stronger effect = higher value; further: nearly all actives have a fitted effect of over 20% in size
Nuclear receptor subfamily 1 group I member 2 (Rattus norvegicus), sequence (Q9R1A7 whole entry, looked up): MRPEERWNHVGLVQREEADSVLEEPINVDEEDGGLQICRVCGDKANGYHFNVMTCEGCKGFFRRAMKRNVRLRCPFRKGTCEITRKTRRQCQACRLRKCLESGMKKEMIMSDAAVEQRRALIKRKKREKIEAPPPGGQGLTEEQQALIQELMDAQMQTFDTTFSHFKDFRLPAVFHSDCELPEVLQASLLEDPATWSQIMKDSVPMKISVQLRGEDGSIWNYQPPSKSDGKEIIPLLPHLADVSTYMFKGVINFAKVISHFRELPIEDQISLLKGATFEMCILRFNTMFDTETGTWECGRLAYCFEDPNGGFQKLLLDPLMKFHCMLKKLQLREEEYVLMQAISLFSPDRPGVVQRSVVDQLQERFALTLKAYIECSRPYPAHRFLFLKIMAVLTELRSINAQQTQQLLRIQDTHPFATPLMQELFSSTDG
Procedure, shortened: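 Cell-based rPXR activation assay: rPXR cells, 2,000 per well, rested 5hr at 37 C, then exposed to compounds in DMSO for 24 hr at 37 C. Luciferase activity read by One-Glo luminescence after 30 min at room temperature.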

Row | Compound | Potency [1] | Potency [2] | Potency [3] | Potency [4] | Potency [5] | Potency [6] | Potency [7] | Potency [8] | Potency [9] | Potency [10] | Potency [11] | Potency [12] | Potency [13] | Potency [14] | Potency [15] | Potency [16] | outcome [17] | Potency [18] | Potency [19] | max activation [20]
1 | CCCC[n+]1ccc(C)cc1 | inactive | inactive and 60.8 µM (active) | inactive | inactive | inactive and 24 µM (active) | inactive and 15.5 µM (active) | inactive and 6.12 µM (active) | inactive and 54.2 µM (active) | inactive and 54.2 µM (active) | inactive | inactive and 19.4 µM (active) | inactive and 5.45 µM (active) | – | – | – | – | – | – | – | –
2 | CCCCCCCCCCCCOS(=O)(=O)O | inactive | inactive and 27.3 µM (active) | inactive | inactive | – | – | inactive | inactive | inactive | inactive | inactive | inactive | inactive | inactive | inactive | inactive | inactive | inactive | inactive | –
3 | CCCCn1cc[n+](C)c1 | inactive | inactive | inactive | inactive | – | – | inactive | inactive | inactive | inactive | inactive | – | – | – | inactive | inactive | – | – | – | –
4 | OCCOc1ccccc1 | inactive | inactive | inactive | inactive | – | – | inactive | inactive | inactive | inactive | inactive | inactive | inactive | inactive | inactive | inactive | inactive | inactive | inactive | -2.05% (inactive)
5 | CCCCCCCCCCCCCCCCn1cc[n+](C)c1 | inactive and 55 µM (active) and 21.7 µM (active) | inactive and 61.7 µM (active) and 30.7 µM (active) | – | inactive | – | – | – | inactive | – | inactive | – | 7.86 µM (active) and inactive and 6.13 µM (active) | inactive | inactive and 21.7 µM (active) | – | – | – | – | inactive | –
6 | CCCCCCCCCCCC(=O)O | inactive | inactive | inactive | inactive | – | – | inactive | inactive | inactive | inactive | inactive | inactive | inactive | inactive | inactive | inactive | – | – | inactive | –
7 | CC[N+]1(C)CCCC1 | inactive | inactive | inactive | inactive | – | – | inactive | inactive | inactive | inactive | inactive | inactive | 19.8 µM (active) and inactive | inactive | inactive | inactive | – | – | inactive and 22.4 µM (active) | –
8 | CCCCCCCCCCCCn1cc[n+](C)c1 | – | – | – | inactive | – | – | – | 43.6 µM (active) and inactive | – | inactive | 24.5 µM (active) and inactive | – | inactive | 27.5 µM (active) [middle of 4 runs] | – | – | – | – | – | –
9 | CC[N+](CC)(CC)CC | inactive | inactive | inactive | inactive | – | – | inactive | inactive | inactive | inactive | inactive | – | inactive | inactive | inactive | inactive | – | – | – | -1.28% (inactive)
10 | Cc1cc(Cl)ccc1OCC(=O)O | inactive | inactive | inactive | inactive | – | – | inactive | inactive | inactive | inactive | inactive | inactive | inactive | inactive | inactive | inactive | – | – | inactive | –
11 | Cc1cc(-c2ccc(N)c(C)c2)ccc1N | inactive | inactive | inactive | inactive | – | – | inactive | inactive | inactive | inactive | inactive | 53.7 µM (active) and 61.8 µM (active) | inactive | 61.8 µM (active) and 48.4 µM (active) and 17.2 µM (active) | inactive | inactive | – | – | inactive | –
12 | CCCCCCCCn1cc[n+](C)c1 | – | – | inactive | inactive | – | – | 9.68 µM (active) and 7.76 µM (active) and 8.72 µM (active) | inactive | 54.1 µM (active) and 49 µM (active) and 55 µM (active) | inactive | inactive | 13.6 µM (active) and 21.7 µM (active) and 17.4 µM (active) | inactive | inactive | inactive | inactive | – | – | – | –
13 | CCCCCCCCCCCCCC[P+](CCCCCC)(CCCCCC)CCCCCC | 9.73 µM (active) and 21.9 µM (active) and 6.85 µM (active) | – | 15.6 µM (active) and 24.7 µM (active) and inactive | inactive | – | – | 3.87 µM (active) and 6.16 µM (active) and 1.72 µM (active) | inactive | 4.35 µM (active) and 6.16 µM (active) and 2.73 µM (active) | inactive and 13.8 µM (active) | 13.7 µM (active) and 19.5 µM (active) and inactive | 2.74 µM (active) and 3.89 µM (active) and 3.43 µM (active) | inactive | inactive | 30.8 µM (active) | – | – | – | 71.3 µM (active) and 80.3 µM (active) and inactive | –
14 | CCC[N+]1(C)CCCCC1 | inactive | inactive | inactive | inactive | – | – | inactive | inactive | inactive | inactive | inactive | inactive | inactive | inactive | inactive | inactive | – | – | inactive | –
15 | CCCCCC[n+]1ccccc1 | inactive | inactive | inactive | inactive | – | – | – | inactive | inactive | inactive | inactive | 11 µM (active) and inactive | inactive | inactive | inactive | inactive | – | – | – | –
16 | Oc1cccc2cccnc12 | inactive | 770 nM (active) and inactive | inactive | inactive | – | – | – | 54.8 µM (active) and inactive and 10.6 µM (active) | – | inactive | inactive | – | inactive | 4.6 µM (active) and inactive | – | inactive | – | – | – | -0.611% (inactive)
17 | CC(=O)[O][Hg][c]1ccccc1 | 7.63 µM (active) and 13.7 µM (active) and 26.6 µM (active) | 5.4 µM (active) and 5.45 µM (active) and 5.96 µM (active) | 8.63 µM (active) and 7.76 µM (active) and 9.52 µM (active) | – | – | – | 2.24 µM (active) and 3.06 µM (active) and 4.73 µM (active) | inactive | 762 nM (active) and 1.09 µM (active) and 1.88 µM (active) | inactive | 5.4 µM (active) and 5.45 µM (active) and 11.9 µM (active) | inactive | – | 2.15 µM (active) | 4.81 µM (active) and 3.86 µM (active) and 5.31 µM (active) | 7.69 µM (active) and 8.71 µM (active) and 10.7 µM (active) | inactive | 10 µM (active) | inactive | -23.3% (inactive)
